# According to paper PMC7819943, “Rice protein-binding microarrays: a tool to detect cis-acting elements near promoter regions in rice”:
# The full ranking holds about 68,000 sequences; the median of “fluorescence intensity (a.u.)” is about 9,100, and the highest 2% start at about 16,000. This is one part of a sample in which the highest values are shown more often than they occur.
# Molecular target: OsWRKY34 (Oryza sativa, UniProt Q0JBA9 1-250)
# Assay: protein-binding microarray (RPBM); PBS, 2% BSA, 51.3 ng/ul salmon testes DNA, 50 uM zinc acetate, 200 nM TF, 25 C, 1 h; high values mean tight binding
# Conditions: protein: recombinant; tags: N-terminal polyhistidine and DsRed monomer fusion (pET32a); label: CyDye5-dUTP incorporated in the synthesized complementary strand; 3' TTTTT single-stranded linker to array surface; dsDNA, one strand shown
# How it was run: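 Per-feature fluorescence intensity (arbitrary units), read on an Axon 4000B scanner, is the binding signal. Transcription factors carrying an N-terminal polyhistidine tag and DsRed fusion were expressed in E. coli BL21-CodonPlus and purified on Ni–NTA. A custom Agilent array, made double-stranded by primer extension with Cy5-dUTP and blocked with 2% BSA, was incubated with 200 nM protein in PBS, 2% BSA, salmon testes DNA and 50 µM zinc acetate at 25 °C for 1 h and then washed.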
# OsWRKY34, sequence (Q0JBA9 entry or part of it): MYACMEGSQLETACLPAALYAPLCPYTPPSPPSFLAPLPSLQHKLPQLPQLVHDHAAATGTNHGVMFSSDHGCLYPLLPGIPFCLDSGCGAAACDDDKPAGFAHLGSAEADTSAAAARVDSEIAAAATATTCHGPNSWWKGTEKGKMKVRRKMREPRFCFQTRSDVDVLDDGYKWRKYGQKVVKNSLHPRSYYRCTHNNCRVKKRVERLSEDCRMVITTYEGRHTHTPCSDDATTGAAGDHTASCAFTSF
row,Sequence,binding signal
1,CGCCGGTTGCTTCCATATACTCTGCTCCTTTTTTTTCTATCGGAGTCACCTAGTGCAG,9240 fluorescence intensity (a.u.)
2,CCTTTTGGACGTACGTCGATAGTTGGGTAAATATGAAAAACGGAGTCACCTAGTGCAG,11400 fluorescence intensity (a.u.)
3,GGGGTTCGTTTTGTTTCTTGACACACGCTTGAGTCTTATTCGGAGTCACCTAGTGCAG,16900 fluorescence intensity (a.u.)
4,TCCCCTGTTCTCGTACACAAATTCGCAGCGATCTAATAGTCGGAGTCACCTAGTGCAG,8480 fluorescence intensity (a.u.)
5,ATACCGTGATTGGGATTACCTGTGACCTTGCCTATTTGACCGGAGTCACCTAGTGCAG,9120 fluorescence intensity (a.u.)
6,ATTATTAATAAAACTCATTCTATAACTCTGGACTAATTCGCGGAGTCACCTAGTGCAG,8200 fluorescence intensity (a.u.)
7,TGGTTTTCTGTTTTCTTGGTTTTGGGTGGTGGCAGTTGACCGGAGTCACCTAGTGCAG,23200 fluorescence intensity (a.u.)
8,CATCCATCGTATCCACCGCCGTCGCCTTCCATCCTCCCCGCGGAGTCACCTAGTGCAG,8040 fluorescence intensity (a.u.)
9,CACATATTGATCTATTCTACTAAATTTTTTTTATGACTTTCGGAGTCACCTAGTGCAG,8630 fluorescence intensity (a.u.)
10,TCCTTGCTCCATCAGTATTACACCACCCAACACAAGCTCACGGAGTCACCTAGTGCAG,8870 fluorescence intensity (a.u.)
11,TTGTGTTTGGGCGGGAGAATTTTTGGGGATAGATTTGCGCCGGAGTCACCTAGTGCAG,18500 fluorescence intensity (a.u.)
12,ATAAGACGAACGGTCAAATATGTGCTAAAAAGTCAACGGTCGGAGTCACCTAGTGCAG,16400 fluorescence intensity (a.u.)
13,GTGGGTGGGTTTGGAGTTTGGACTGTTTAGGGCCTTTTGACGGAGTCACCTAGTGCAG,23300 fluorescence intensity (a.u.)
14,CCTCATCCGCTGCTCTGCTCCCACCATTGCTGCTCTCTCTCGGAGTCACCTAGTGCAG,17700 fluorescence intensity (a.u.)
15,ACCAAACCCACGGCCTGGCCCACTGTCAGTACTAAGATAGCGGAGTCACCTAGTGCAG,9120 fluorescence intensity (a.u.)
16,ATTGGGCTGGAATGAGATTCACGGGAGGGTAACTGGCGGTCGGAGTCACCTAGTGCAG,12300 fluorescence intensity (a.u.)
17,CATATTTTAATTTTAATGTATGACACCGTTGACTTTTCGACGGAGTCACCTAGTGCAG,16000 fluorescence intensity (a.u.)
18,TGGGGTTTTCTTTTTTGGGTTGGGTTGATCTTTTGGGTGGCGGAGTCACCTAGTGCAG,36600 fluorescence intensity (a.u.)
19,GCAACACCTCCCCTGTTCTTGCTCTGTTTCCTCACTCTGTCGGAGTCACCTAGTGCAG,10200 fluorescence intensity (a.u.)
20,TAATGTATGACGTCGTTGACTTTTTGTTAAACGTTTGATCCGGAGTCACCTAGTGCAG,15600 fluorescence intensity (a.u.)
21,ATGGTTGGTTTCGTGCTCTGTTTTTTTTTGGGAGAATTCGCGGAGTCACCTAGTGCAG,12800 fluorescence intensity (a.u.)
22,CCAATCTAGCATTTAAATAGCCCATATTTGTCTAATTTCTCGGAGTCACCTAGTGCAG,8400 fluorescence intensity (a.u.)

row,Sequence,binding signal
1,AATATTTCATCAGTTTCTAAATTTTTGACGCCGTTGACTTCGGAGTCACCTAGTGCAG,10200 fluorescence intensity (a.u.)
2,GTTTGATCCATTACAGCTCCACATATATTGTGAAATCATTCGGAGTCACCTAGTGCAG,10500 fluorescence intensity (a.u.)
3,ATCATCCATATCCAGCTATACTATACTACTCGATCCCTTCCGGAGTCACCTAGTGCAG,10200 fluorescence intensity (a.u.)
4,TCATTGACTTTTCGATCAACGTTTGACCATTTGTTTTATTCGGAGTCACCTAGTGCAG,16700 fluorescence intensity (a.u.)
5,TCGGTTTTTACTGCTTCCATCAGACGTCGGTCTGTTTTCGCGGAGTCACCTAGTGCAG,9470 fluorescence intensity (a.u.)
6,CACCCAAACCAAATCAAATCCGTCCATCCATTCGCCTCTACGGAGTCACCTAGTGCAG,8960 fluorescence intensity (a.u.)
7,GTGTTTGATTTGCCTCTCTTAAGAACCACTGTGAAAACATCGGAGTCACCTAGTGCAG,9680 fluorescence intensity (a.u.)
8,ATCCACTCCAGTCCCGTCCCGTTTCCTTGCTGCCCGGCCGCGGAGTCACCTAGTGCAG,9660 fluorescence intensity (a.u.)
9,CTTTCCTTTCTTTGTTTTTTATCTTTGTTTTCTTTCTTCCCGGAGTCACCTAGTGCAG,11800 fluorescence intensity (a.u.)
10,TAACTTAACGTGATTTTCCTGTATGGACCTTAATTATGTTCGGAGTCACCTAGTGCAG,8580 fluorescence intensity (a.u.)
11,GATTTAGAGTTGGAGTCAGTCGGTTTGACCAGCCACATGCCGGAGTCACCTAGTGCAG,8690 fluorescence intensity (a.u.)
12,GCTTCGGCTCGGGGTGGGTTGGGTTGGGTTGGGTTCGATGCGGAGTCACCTAGTGCAG,32400 fluorescence intensity (a.u.)
13,GTTTTTCATATTTGACGATCAAACGGTGGTTTTAAAACTTCGGAGTCACCTAGTGCAG,8140 fluorescence intensity (a.u.)
14,GTTGGGGAGCGGGGTGTGTGTGCCAGGCGCTCGGGCGGGGCGGAGTCACCTAGTGCAG,19500 fluorescence intensity (a.u.)
15,GAAGGTTGCTGTTGCTTGTTGTTGGTAGTGTCTTGTGTGCCGGAGTCACCTAGTGCAG,9090 fluorescence intensity (a.u.)
16,TTTCAGAGCTATTTGGCCTTTAATACACTTTCCTATTAAGCGGAGTCACCTAGTGCAG,8710 fluorescence intensity (a.u.)
17,TGTTGGTGGTGAGGTGTGAGGTGAGGTGGGGTGGTGTGGCCGGAGTCACCTAGTGCAG,10100 fluorescence intensity (a.u.)
18,AGGTGATGTTTGGGGTCGTTGGGTTGGTCCGCGTTCTTGCCGGAGTCACCTAGTGCAG,17400 fluorescence intensity (a.u.)
19,TGCCTCTGTTACCACACTCTCACCTTGCTTAATAAATGCTCGGAGTCACCTAGTGCAG,9800 fluorescence intensity (a.u.)
20,AGGGGAGAGGAGGGGAGGCGGCGCGGCGGCGAGGAGGGGACGGAGTCACCTAGTGCAG,10200 fluorescence intensity (a.u.)
21,TTGTTGATTTTTTTTCAGAATTTTTATCACTATTTGTCTTCGGAGTCACCTAGTGCAG,8570 fluorescence intensity (a.u.)
